DT40 TDP1 no CPT = qHTS for Inhibitors of human tyrosyl-DNA phosphodiesterase 1 (TDP1): qHTS in cells in absence of CPT. DT40 Tdp1-/- hTDP1 cells, no CPT, ATP luminescence, 48 h. Potency, µM (titrated, usually from 46.2 µM), inactives show at the highest dose activity change, negative = growth inhibition, most hits filed as inhibitors. 420,000 compounds, 15% hits. AID 686978, 2013; note: potency is the fitted concentration of half-maximal effect; nearly all actives have a fitted effect of over 55% in size
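Cells were dispensed at 400 per well, compounds added by pin tool, plates incubated ≥48 hr at 37 °C, then CellTiter-Glo added for 30 min at room temperature before luminescence reading. Line: DT40 Tdp1-/- complemented with hTDP1; camptothecin omitted.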
HT1080NT lethal = qHTS for induction of synthetic lethality in tumor cells producing 2HG: qHTS for the HT-1080-NT fibrosarcoma cell line; HT-1080-NT fibrosarcoma viability, CellTiter-Glo ATP luminescence, 48 h; Potency, µM (doses to about 46.1 µM), inactives show at the highest dose activity, negative = less viability, actives largely listed as cytotoxic; 360,000 compounds, 1.6% hits; AID 686970, 2013;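 note: NT is the 2HG producing partner of a matched IDH1 knockdown line; potency is the fitted concentration of half-maximal effect; 0% = DMSO-treated cells and -100% = media-only wells without cells; nearly all actives have a fitted effect of over 55% in size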
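Toxicity toward the 2HG-producing NT line was scored as %Activity, normalised to DMSO and no-cell wells, from CellTiter-Glo luminescence after 48 hours' treatment.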
DT40 TDP1 CPT = qHTS for Inhibitors of human tyrosyl-DNA phosphodiesterase 1 (TDP1): qHTS in cells in presence of CPT; chicken DT40 Tdp1-/-;hTDP1 cells + 20 nM CPT, ATP luminescence, 48 h; Potency, µM (titrated, usually from 46.2 µM), for inactives: top-dose activity change, negative = growth inhibition, hits mostly inhibitors; 420,000 compounds, 12% hits; note: potency is the fitted concentration of half-maximal effect; nearly all actives have a fitted effect of over 55% in size
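Cell growth measured by CellTiter-Glo luminescence after a minimum 48 h, 37 C compound exposure with 20 nM CPT in Tdp1-knockout DT40 cells stably expressing hTDP1, seeded 400/well; qHTS titration format.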
IL-1B inflam inh = qHTS for Inhibitors of Inflammasome Signaling: IL-1-beta AlphaLISA Primary Screen | THP-1 LPS/ATP IL-1B secretion, AlphaLISA, 16 h; stronger effect = lower value | activity change, % at 57.5 µM | 360,000 compounds, 4.7% hits; in the data active = activity change below about -50%; inconclusive = mostly about -30% to -49%
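THP-1 cells pretreated 1 hr with compounds (up to 57.5 uM final), then stimulated with LPS (250 ng/mL final) plus ATP (1.25 mM final); secreted IL-1B measured by AlphaLISA after 16 hr, decreased signal indicating inhibition.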
HT1080 IDH1KD tx = qHTS for induction of synthetic lethality in tumor cells producing 2HG: qHTS for the HT-1080-IDH1KD cell line | 360,000 compounds, 2% hits | AID 686971, 2013 | HT-1080 IDH1 knockdown viability, ATP luminescence, 48 h | Potency, µM (doses to about 46.1 µM), for inactives: at the top dose activity, negative = toxicity, usual class: cytotoxic;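 note: potency is the fitted concentration of half-maximal effect; 0% = DMSO wells and -100% = cell-free medium wells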
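Viability of IDH1-knockdown HT-1080 fibrosarcoma cells was assessed by CellTiter-Glo after 48 h at 37 °C with titrated compound; concentration-effect curves were classified by fit quality and response size.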
Active calls of the source: *; i = inactive; ? = inconclusive; . = no result given; ! = repeats disagree; [ ] = dose if it differs, or a comment. Sampled rows, rich in hits. Any-hit rate of the full collection: about 19%. Unless noted, calls come from the whole dose curve; as a rule, active = well fitted curve in the direction sought with a large enough effect; inconclusive = small, poorly fitted or top-dose-only effect, or another doubt; inactive = no such curve, though single readings can be large; an effect the other way counts as inactive or inconclusive. Unless noted, % is set by controls: 0 for no effect and ±100 for the full control effect.

SMILES	DT40 TDP1 no CPT	HT1080NT lethal	DT40 TDP1 CPT	IL-1B inflam inh	HT1080 IDH1KD tx
CCCCC(CC)CNC(=O)c1cc2ccccc2c(=O)o1 (stereo not given)	?	13%	-5%	2	2%
CN(C)c1ccc(C(CNC(=O)COc2ccc(Cl)cc2)N2CCCC2)cc1 (stereo not given)	?	-14%	?	?	2%
Cc1ccc(CNC(=O)C2CCN(S(=O)(=O)c3c(C)noc3/C=C/c3cccs3)CC2)cc1	?	.	21µM*	.	.
CCOC(=O)N1CCN(Cc2cc(=O)oc3ccc4ccccc4c23)CC1	?	2%	23µM*	-2	1%
CCOC(=O)c1ccc(NC(=S)N(CCCN2CCN(CC)CC2)Cc2cccs2)cc1	18µM*	-29%	?	-1	?
CCOC(=O)C1=C(C)Nc2ccccc2N=C1NC(=O)C1CCN(C(=O)c2ccccc2C)CC1	-18%	-14%	?	0	-3%
COC(=O)c1c(C)[nH]c(C(=O)OC(C)C(=O)N2CCOCC2)c1C (stereo not given)	-1%	7%	15%	10	12%
CC1CCCCN1c1nnc(NC(=O)Nc2ccccc2F)s1 (stereo not given)	21µM*	.	?	.	.
CC(=O)Nc1ccc(S(=O)(=O)N(C)CC(=O)OCC(=O)N(C)C2CCS(=O)(=O)C2)cc1 (stereo not given)	-4%	0%	-11%	-10	-7%
O=P(COCCCCCOCP(=O)(c1ccccc1)c1ccccc1)(c1ccccc1)c1ccccc1	18µM*	-11%	16µM*	?	-11%
Cc1ccc(NC(=S)NCCc2ccc(F)cc2)c(C)c1	?	-2%	-9%	-13	-3%
N#Cc1ccccc1COC(=O)c1ccc(Br)o1	0%	20%	-13%	-27	21%
COCCNc1nc2c(c(=O)n(Cc3cccc(Cl)c3)c(=O)n2C)n1C	?	-2%	?	37	2%
COCCCNC(=O)/C(C#N)=C/c1c(N2CCN(c3ccc(OC)cc3)CC2)nc2c(C)cccn2c1=O	15µM*	-1%	23µM*	-23	-8%
Cc1cccc(Cc2c(C)nc3nc(SCc4cccc(F)c4)nn3c2C)c1	?	.	21µM*	.	.
CCc1c(C)sc(NC(=S)N2CCN(CC)CC2)c1C(=O)OC	?	-19%	?	-56*	-13%
Cc1ccc(C)c(S(=O)(=O)N2CCN(C(=O)Cn3cnc4c3c(=O)n(C)c(=O)n4C)CC2)c1	15%	2%	-19%	-22	-1%
COc1cc(NC(=O)c2c3c(nc4ccccc24)C(=O)N(C2CCCCC2)C3)cc(OC)c1	-15%	.	-21%	.	.
CCn1c(C)cc(/C=C2/SC(=O)N(C(C)C(=O)OC)C2=O)c1C (stereo not given)	21µM*	?	?	-5	-9%
CC1(C)CC(=O)C2=C(C1)c1c(ccc3ncccc13)NC2c1cccs1 (stereo not given)	3.7µM*	3.3µM*	5.2µM*	0	4.1µM*
Cc1ccc2c(CN3CCN(C(=O)c4ccc(Br)cc4)CC3)cc(=O)oc2c1	?	.	21µM*	.	.
N#Cc1cn(CC(=O)N2CCCc3ccccc32)c2ccccc12	-5%	-10%	-9%	0	0%
Cc1ccccc1-n1c(SCC(=O)Nc2ccccc2)nc2nc3c(cc2c1=O)CCCC3	16µM*	-7%	?	-5	-4%
CCC(C)(C)C1CCC(NC(=O)c2ccc(S(=O)(=O)N3CCOCC3)cc2)CC1 (stereo not given)	23µM*	1%[9.24 µM]	15µM*	-2	-28%
Cc1ccc(C2Nc3ccc4ccccc4c3C3=C2C(=O)CC(C)(C)C3)o1 (stereo not given)	?	-18%	?	-52*	?
SMILES	DT40 TDP1 no CPT	HT1080NT lethal	DT40 TDP1 CPT	IL-1B inflam inh	HT1080 IDH1KD tx
CN1CCN(C(=O)C2CCC(CNS(=O)(=O)c3cccc4cccnc34)CC2)CC1 (stereo not given)	-4%	0%	7%	7	2%
Cc1cc(-c2c(C)[nH]n(-c3ccccc3)c2=O)n[nH]1	4.1µM*	-23%	2.9µM*	-2	-3%
COCCN(C(=O)COC(=O)C1(C)CC1(Cl)Cl)c1c(N)n(Cc2ccccc2)c(=O)[nH]c1=O (stereo not given)	-1%	-6%	-7%	2	-6%
CN1CCN(c2ccc([N+](=O)[O-])cc2NC(=O)c2ccccc2Cl)CC1	-13%	-2%[9.24 µM]	-3%	0	-5%
Oc1ccc(Br)cc1-c1cc(-c2ccc(Cl)cc2)n[nH]1	?	23µM*	21µM*	-14	23µM*
O=C(NC1CCCC1)c1cn(C2CCCN(Cc3ccc4c(c3)OCCO4)C2)nn1 (stereo not given)	0%	.	?	.	.
CCCOC(=O)C(=O)NNc1ccccc1	13%	3.7µM*	0%	-10	5.2µM*
Cc1ccc(NC(=O)c2ccccc2N(C)S(C)(=O)=O)cc1C	2%	1%	-33%	14	3%
OCC[C@@H]1C[C@@H](O)[C@H](O)[C@]2(Cc3ccccc3CCO2)O1	11%	0%	-16%	25	6%
COc1ccc(-c2csc(NC(=O)C3CC(=O)N(Cc4ccccc4)C3)n2)cc1OC (stereo not given)	?	-4%	?	-59*	-17%
COc1ccc(NC(=O)C2CCN(c3cc(-c4ccccc4)nc4ncnn34)CC2)cc1OC	23µM*	?	18µM*	-58*	?
Cc1ccc2cc(F)ccc2n1	-6%	3%	-9%	5	0%
Cc1ccc(Nc2nc(-c3ccncc3)cs2)cc1	?	-30%	?	-4	-5%
Cc1ccc(-n2nc(C)c(C3(O)C(=O)N(C(C)C)c4ccccc43)c2N)cc1 (stereo not given)	12µM*	-1%	10µM*	8	2%

Screens deposited in PubChem by National Center for Advancing Translational Sciences (NCATS).
